Assay results: PubChem BioAssay (NCATS)
Several values for one entry are separate records, joined by “and”; a condition that tells them apart may be missing. Identical values can stand only once. Inconclusive results are not listed. Activity calls are given as the source filed them. Unless noted, calls come from the whole dose curve; as a rule, active = well fitted curve in the direction sought with a large enough effect; inconclusive = small, poorly fitted or top-dose-only effect, or another doubt; inactive = no such curve, though single readings can be large; an effect the other way counts as inactive or inconclusive.

Key:
UISO = experiment: qHTS assay to identify novel small-molecules to repurpose for Merkel cell carcinoma treatment (AID 1296009); details: MCC and control cell lines, CellTiter-Glo viability, 72 h; series mostly up to 46 µM; note: % is set by controls: 0 for no effect and ±100 for the full control effect; nearly all actives have a fitted effect of over 60% in size
How it was run: (§1)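 Cells were treated for 72 hr at 37 degree celsius with compounds in 8- or 11-point dose response. Viability was read by CellTiter-Glo luminescence, normalized to no-cell (cytotoxicity) and DMSO controls.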

WaGa = experiment: as above; details: MCC and control cell lines, CellTiter-Glo viability, 72 h; series mostly up to 46 µM
How it was run: as §1

C33A = experiment: Primary qHTS to identify gynecologic anti-cancer compounds using libraries of approved drugs and bioactive compounds (AID 1345084); details: Gynecologic cancer cell panel viability, ATPlite luminescence, 48 h; series mostly up to 57.5 µM; note: % is set by controls: 0 for no effect and ±100 for the full control effect; nearly all actives have a fitted effect of over 55% in size
How it was run: (§2)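 ATP-based viability (ATPlite), 1,000 cells/well, 16 h pre-incubation, 48 h compound at 37 C, 5% CO2, 15 min RT before read.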

CAOV3 = experiment: as above; details: Gynecologic cancer cell panel viability, ATPlite luminescence, 48 h; series mostly up to 57.5 µM
How it was run: as §2

CASKI = experiment: as above; details: Gynecologic cancer cell panel viability, ATPlite luminescence, 48 h; series mostly up to 57.5 µM
How it was run: as §2

Es-2 = experiment: as above; details: Gynecologic cancer cell panel viability, ATPlite luminescence, 48 h; series mostly up to 57.5 µM
How it was run: as §2

HeLa = experiment: as above; details: Gynecologic cancer cell panel viability, ATPlite luminescence, 48 h; series mostly up to 57.5 µM
How it was run: as §2

Hek293T = experiment: as above; details: Gynecologic cancer cell panel viability, ATPlite luminescence, 48 h, control line for the selectivity index; series mostly up to 57.5 µM
How it was run: as §2

JEG-3 = experiment: as above; details: Gynecologic cancer cell panel viability, ATPlite luminescence, 48 h; series mostly up to 57.5 µM
How it was run: as §2

OV90 = experiment: as above; details: Gynecologic cancer cell panel viability, ATPlite luminescence, 48 h; series mostly up to 57.5 µM
How it was run: as §2

PA-1 = experiment: as above; details: Gynecologic cancer cell panel viability, ATPlite luminescence, 48 h; series mostly up to 57.5 µM
How it was run: as §2

Tov-21-G = experiment: as above; details: Gynecologic cancer cell panel viability, ATPlite luminescence, 48 h; series mostly up to 57.5 µM
How it was run: as §2

Tov112D = experiment: as above; details: Gynecologic cancer cell panel viability, ATPlite luminescence, 48 h; series mostly up to 57.5 µM
How it was run: as §2

[1] = Drug repurposing screens with cells derived from glioblastoma tumor samples (AID 1345199); details: GBM patient neurospheres viability, ATP luminescence, 48 h; note: % is set by controls: 0 for no effect and ±100 for the full control effect; nearly all actives have a fitted effect of over 40% in size
How it was run: (§3)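 Four patient lines of CD133+ GBM neurospheres were screened at several concentrations; hits were retested in those lines plus three slower-growing GBM lines, using 48-hour treatment and ATP-based viability.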

astro = experiment: as above; details: viability, ATP luminescence, 48 h; series mostly up to 45.9 µM
How it was run: as §3

SKOV3 = experiment: Primary qHTS to identify gynecologic anti-cancer compounds using libraries of approved drugs and bioactive compounds (AID 1345084); details: Gynecologic cancer cell panel viability, ATPlite luminescence, 48 h; series mostly up to 57.5 µM; note: % is set by controls: 0 for no effect and ±100 for the full control effect; nearly all actives have a fitted effect of over 55% in size
How it was run: as §2

[2] = molecular target: Nuclear receptor subfamily 1 group I member 2 (Rattus norvegicus) (UniProt Q9R1A7); experiment: qHTS assay for small molecule activators of the rat pregnane X receptor (rPXR) signaling pathway (AID 651751; call rule not given here; note: 0% is about no effect); details: rPXR reporter cells, luciferase (One-Glo), 24 h
Chain of Nuclear receptor subfamily 1 group I member 2 (Rattus norvegicus) (Q9R1A7 whole entry, looked up): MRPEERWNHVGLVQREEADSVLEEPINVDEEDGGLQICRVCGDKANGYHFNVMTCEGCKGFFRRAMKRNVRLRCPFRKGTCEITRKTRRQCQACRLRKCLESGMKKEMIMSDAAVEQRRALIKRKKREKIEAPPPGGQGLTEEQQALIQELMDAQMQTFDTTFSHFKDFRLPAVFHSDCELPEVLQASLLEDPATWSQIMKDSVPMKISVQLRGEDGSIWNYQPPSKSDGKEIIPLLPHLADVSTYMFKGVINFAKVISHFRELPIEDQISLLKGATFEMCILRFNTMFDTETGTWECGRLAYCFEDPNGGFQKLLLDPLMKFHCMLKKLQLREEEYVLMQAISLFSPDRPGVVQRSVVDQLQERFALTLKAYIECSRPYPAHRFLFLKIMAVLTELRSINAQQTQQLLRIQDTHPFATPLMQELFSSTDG

[3] = qHTS assay for small molecule activators of the human pregnane X receptor (PXR) signaling pathway (AID 720659; call rule not given here; note: 0% is about no effect)
[4] = at 45.9 µM (top of the series), tumour line B
[5] = at 45.9 µM (top of the series), tumour line D
[6] = at 46.1 µM (top of the series), tumour line C
[7] = at 46 µM (top of the series), tumour line A
[8] = at 20 µM (top of the series), tumour line C
[9] = at 21.2 µM (top of the series), tumour line B
[10] = at 21.2 µM (top of the series), tumour line D
[11] = at 21.3 µM (top of the series), tumour line A

CCN1CC(CCN2CCOCC2)C(c2ccccc2)(c2ccccc2)C1=O (stereo not given)
inactive: outcome (UISO) | outcome (WaGa) | outcome (C33A) | outcome (CAOV3) | outcome (CASKI) | outcome (Es-2) | outcome (HeLa) | outcome (Hek293T) | outcome (JEG-3) | Potency (OV90) | outcome (PA-1) | outcome (Tov-21-G) | outcome (Tov112D) | activity, negative = cell killing [1, 4] -13.3% | activity, negative = cell killing [1, 5] -11.4% | activity, negative = cell killing [1, 6] -23.7% | outcome (astro)

O=C(O)CCCCC1CCSS1 (stereo not given)
inactive: outcome (UISO) | outcome (WaGa) | outcome (C33A) | outcome (CAOV3) | outcome (CASKI) | outcome (Es-2) | outcome (HeLa) | outcome (Hek293T) | outcome (JEG-3) | Potency (OV90) | outcome (PA-1) | outcome (SKOV3) | outcome (Tov-21-G) | outcome (Tov112D) | activity, negative = cell killing [1, 4] -9.35% | activity, negative = cell killing [1, 5] -12.2% | activity, negative = cell killing [1, 6] -7.1% | outcome (astro) | max response [2] -15% and -8.97% | outcome [3]

O=C(O)Cc1ccc(CCNS(=O)(=O)c2ccc(Cl)cc2)cc1
inactive: outcome (UISO) | outcome (WaGa) | outcome (C33A) | outcome (CAOV3) | outcome (CASKI) | outcome (Es-2) | outcome (HeLa) | outcome (Hek293T) | outcome (JEG-3) | Potency (OV90) | outcome (PA-1) | outcome (SKOV3) | outcome (Tov-21-G) | outcome (Tov112D) | activity, negative = cell killing [1, 4] -9.63% | activity, negative = cell killing [1, 5] -6.01% | outcome (astro)

C[C@@H](c1ncncc1F)C(O)(Cn1cncn1)c1ccc(F)cc1F (stereo not given in full)
inactive: outcome (UISO) | outcome (WaGa) | outcome (C33A) | outcome (CAOV3) | outcome (CASKI) | outcome (Es-2) | outcome (HeLa) | outcome (Hek293T) | outcome (JEG-3) | outcome (PA-1) | outcome (SKOV3) | outcome (Tov-21-G) | outcome (Tov112D) | activity, negative = cell killing [1, 4] -6.32% | activity, negative = cell killing [1, 5] -23.3% | activity, negative = cell killing [1, 6] 6.65% | outcome (astro)

CC[N+](C)(CC)CCOC(=O)C1c2ccccc2Oc2ccccc21
inactive: outcome (UISO) | outcome (WaGa) | outcome (C33A) | outcome (CAOV3) | outcome (CASKI) | outcome (Es-2) | outcome (HeLa) | outcome (Hek293T) | outcome (JEG-3) | Potency (OV90) | outcome (PA-1) | outcome (Tov-21-G) | outcome (Tov112D) | activity, negative = cell killing [1, 4] -11.7% | activity, negative = cell killing [1, 5] 10.5% | activity, negative = cell killing [1, 7] -6.39% | activity, negative = cell killing [1, 6] -9.49% | outcome (astro)

C1CCN2C[C@@H]3C[C@@H](CN4CCCC[C@@H]34)[C@H]2C1
inactive: outcome (UISO) | outcome (WaGa) | outcome (C33A) | outcome (CAOV3) | outcome (CASKI) | outcome (Es-2) | outcome (HeLa) | outcome (Hek293T) | outcome (JEG-3) | outcome (PA-1) | outcome (SKOV3) | outcome (Tov-21-G) | outcome (Tov112D) | activity, negative = cell killing [1, 8] 4.02% | activity, negative = cell killing [1, 9] -1.82% | activity, negative = cell killing [1, 10] -18% | activity, negative = cell killing [1, 11] -22% | outcome (astro)

C[C@H]1COc2c(C3(N)CC3)c(F)cc3c(=O)c(C(=O)O)cn1c23
inactive: outcome (UISO) | outcome (WaGa) | outcome (C33A) | outcome (CAOV3) | outcome (CASKI) | outcome (Es-2) | outcome (HeLa) | outcome (Hek293T) | outcome (JEG-3) | Potency (OV90) | outcome (PA-1) | outcome (SKOV3) | outcome (Tov-21-G) | outcome (Tov112D) | activity, negative = cell killing [1, 4] -13.2% | activity, negative = cell killing [1, 6] -15.1% | outcome (astro)

CN1CCN(C(=O)C2CCCCC2)CC1
inactive: outcome (UISO) | outcome (WaGa) | outcome (C33A) | outcome (CAOV3) | outcome (CASKI) | outcome (Es-2) | outcome (HeLa) | outcome (Hek293T) | outcome (JEG-3) | Potency (OV90) | outcome (PA-1) | outcome (Tov-21-G) | outcome (Tov112D) | activity, negative = cell killing [1, 4] -7.62% | activity, negative = cell killing [1, 5] -7.41% | activity, negative = cell killing [1, 6] -23.1% | outcome (astro)

CN1CC(=O)NC1=N
inactive: outcome (UISO) | outcome (WaGa) | outcome (C33A) | outcome (CAOV3) | outcome (CASKI) | outcome (Es-2) | outcome (HeLa) | outcome (Hek293T) | outcome (JEG-3) | Potency (OV90) | outcome (SKOV3) | outcome (Tov-21-G) | outcome (Tov112D) | activity, negative = cell killing [1, 4] -7.86% | activity, negative = cell killing [1, 5] -12.2% | activity, negative = cell killing [1, 7] -16.7% | activity, negative = cell killing [1, 6] -13.9% | outcome (astro)

OC[C@@H](O)[C@@H](O)[C@H](O)[C@H](O)CO
inactive: outcome (UISO) | outcome (WaGa) | outcome (C33A) | outcome (CAOV3) | outcome (CASKI) | outcome (Es-2) | outcome (HeLa) | outcome (JEG-3) | Potency (OV90) | outcome (PA-1) | outcome (SKOV3) | outcome (Tov-21-G) | outcome (Tov112D) | activity, negative = cell killing [1, 4] -7.17% | activity, negative = cell killing [1, 5] -4.25% | activity, negative = cell killing [1, 7] -11.8% | activity, negative = cell killing [1, 6] -0.87% | outcome (astro) | max response [2] -1.36% | outcome [3]

O=C1CC[C@@H](C(=O)O)N1
inactive: outcome (UISO) | outcome (WaGa) | outcome (C33A) | outcome (CAOV3) | outcome (CASKI) | outcome (Es-2) | outcome (HeLa) | outcome (Hek293T) | outcome (JEG-3) | Potency (OV90) | outcome (PA-1) | outcome (SKOV3) | outcome (Tov-21-G) | outcome (Tov112D) | activity, negative = cell killing [1, 4] -10.6% | activity, negative = cell killing [1, 5] -16.2% | activity, negative = cell killing [1, 6] 1.94% | outcome (astro)

COCC(=O)Nc1c(I)c(C(=O)NCC(O)CO)c(I)c(C(=O)N(C)CC(O)CO)c1I (stereo not given)
inactive: outcome (UISO) | outcome (WaGa) | outcome (C33A) | outcome (CAOV3) | outcome (CASKI) | outcome (HeLa) | outcome (Hek293T) | outcome (JEG-3) | Potency (OV90) | outcome (PA-1) | outcome (SKOV3) | outcome (Tov-21-G) | outcome (Tov112D) | activity, negative = cell killing [1, 8] 5.9% | activity, negative = cell killing [1, 9] -2.18% | activity, negative = cell killing [1, 10] -2.4% | activity, negative = cell killing [1, 11] -10.5% | outcome (astro)

CC1(c2ccccc2)OC(C(=O)O)=CC1=O (stereo not given)
inactive: outcome (UISO) | outcome (WaGa) | outcome (C33A) | outcome (CAOV3) | outcome (CASKI) | outcome (Es-2) | outcome (HeLa) | outcome (JEG-3) | Potency (OV90) | outcome (SKOV3) | outcome (Tov-21-G) | outcome (Tov112D) | activity, negative = cell killing [1, 4] -1.24% | activity, negative = cell killing [1, 5] -9.61% | activity, negative = cell killing [1, 6] -15.9%
